An excerpt weighted towards active compounds, which were near 10% of everything screened.
MmCpn inh: M. maripaludis TRiC chaperonin inhibition; actives 0.031% (n = 330,000); purified Mm-Cpn ATPase, ADP Transcreener TR-FRET; Potency, µM (series often up to 76.9 µM), inactives show at the top dose activity, negative = inhibition, most hits filed as inhibitors; also: potency is read from the fitted curve at half-maximal effect; nearly all actives have a fitted effect of over 80% in size
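Reaction buffer contained 30 mM Tris pH 7.4, 100 mM KCl, 5 mM MgCl2 and 1 mM DTT. Mm-CPN (25 nM final) hydrolysed 10 uM ATP over 30 min at 37°C; ADP was read by HTRF.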
G9a inh: G9a (human) methyltransferase inhibition; Q96KQ7; G9a H3K9 monomethylation, AlphaScreen, 2 h; Potency, µM (highest dose often 102 µM), for the others: top-dose activity, negative = inhibition, most hits filed as inhibitors; actives 8.8% (n = 350,000); AID 504332; also: potency is read from the fitted curve at half-maximal effect; nearly all actives have a fitted effect of over 75% in size
Target sequence (Q96KQ7 913-1193 limits assumed): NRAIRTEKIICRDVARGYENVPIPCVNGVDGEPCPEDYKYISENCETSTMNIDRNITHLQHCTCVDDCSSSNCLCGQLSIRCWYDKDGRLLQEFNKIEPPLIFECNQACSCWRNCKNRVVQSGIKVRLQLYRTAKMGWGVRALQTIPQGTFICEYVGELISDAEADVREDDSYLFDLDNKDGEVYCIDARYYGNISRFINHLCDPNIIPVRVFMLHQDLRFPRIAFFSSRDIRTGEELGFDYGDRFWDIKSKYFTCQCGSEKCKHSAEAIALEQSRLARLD
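Enzyme 20 nM + cpd, 15 min RT; add b-H3K9 pep 500 nM / SAM 20 uM; 2 h RT; anti-H3K9me1 Ab 0.5 ug/mL + SA donor / anti-rabbit acceptor beads 20 ug/mL each, 10 min; AlphaScreen read.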
PLK1 PBD inh: inhibitors of human PLK1 polo-box domain binding; Potency, µM, without a hit: max response, negative = inhibition, hits mostly inhibitors; AID 720504; Plk1 PBD binding of FITC phosphopeptide, fluorescence polarization; actives 2.8% (n = 360,000); P53350; also: potency is read from the fitted curve at half-maximal effect; series mostly up to about 57 µM; nearly all actives have a fitted effect of over 65% in size
Sfp inh: blocks B. subtilis Sfp PPTase activity; Q9F4F7; Biochemical Sfp PPTase activity, qHTS; Potency, µM, without a hit: largest response in the series, negative = inhibition, usual class: inhibitors; actives 3.5% (n = 310,000); AID 1490;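 also: the enzyme is Sfp with the accession as filed and its product quenches rhodamine fluorescence; potency is read from the fitted curve at half-maximal effect; 0% = enzyme reaction without inhibitor and -100% = no enzyme wells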
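Reaction rates are the 30-min fluorescence difference (ex 525, em 598 nm) in wells containing 15 nM Sfp, 5 uM rhodamine-CoA and 12.5 uM BHQ-2-YbbR at pH 7.6 with 10 mM MgCl2.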
VDR inh: vitamin D3 receptor (human) inhibition; P11473; VDR-SRC2-3 peptide fluorescence polarization, 2 h; Potency, µM, for inactives: max response, negative = inhibition, hits mostly inhibitors; actives 0.93% (n = 400,000); AID 504847; also: potency is read from the fitted curve at half-maximal effect
Target sequence (P11473 whole entry, looked up): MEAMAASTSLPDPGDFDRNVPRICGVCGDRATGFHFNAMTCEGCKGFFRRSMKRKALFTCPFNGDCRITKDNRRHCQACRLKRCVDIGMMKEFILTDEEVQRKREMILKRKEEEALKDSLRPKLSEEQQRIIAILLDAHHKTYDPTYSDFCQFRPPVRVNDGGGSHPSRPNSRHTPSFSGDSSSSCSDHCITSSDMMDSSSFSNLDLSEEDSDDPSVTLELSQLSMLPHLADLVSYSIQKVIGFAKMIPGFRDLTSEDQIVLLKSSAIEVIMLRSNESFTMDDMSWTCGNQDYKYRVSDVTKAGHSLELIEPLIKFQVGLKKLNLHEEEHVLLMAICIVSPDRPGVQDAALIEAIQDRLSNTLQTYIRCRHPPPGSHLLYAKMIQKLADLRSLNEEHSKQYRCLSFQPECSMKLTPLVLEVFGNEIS
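FP read-out; VDR + SRC2-3 coactivator peptide; 23 nl compound by pintool; 2 h RT incubation; reagents held at 4 deg C, protected from light.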
CCT chaperon mod: changes cytosolic chaperonin activity. actives 0.3% (n = 360,000). AID 651819. purified chaperonin ATPase assay, HTRF ADP detection, 30 min. activity change, % (concentration not given with the values), hits read low; in the data active = activity change below about -30%
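ATPase activity: ADP formed was measured by HTRF Transcreener (665/615 nm ratio) after 30 min at 37 deg C with 10 uM ATP. Compounds screened at one 76 uM concentration against 40 or 20 nM TRiC in Tris pH 7.4/KCl/MgCl2/DTT buffer.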
The depositor's hits bear a star; ? = inconclusive; . = no result given; [ ] = remark or other dose. Unless noted, calls follow the shape of the dose curve; as a rule, active = well fitted curve in the direction sought with a large enough effect; inconclusive = small, poorly fitted or top-dose-only effect, or another doubt; inactive = no such curve, though single readings can be large; an effect the other way counts as inactive or inconclusive. Unless noted, % is scaled to controls: 0 for no effect and ±100 for the full control effect.

SMILES	MmCpn inh	G9a inh	PLK1 PBD inh	Sfp inh	VDR inh	CCT chaperon mod
CCOC(=O)Cc1csc(NC(=O)Cn2cnc3c2c(=O)n(C)c(=O)n3C)n1	-11.2%	.	11.9µM*	-3.2%	?	-5.5
COc1cccc(N2CCN(S(=O)(=O)c3cn(C)c(C)n3)CC2)c1	.	4.8%[59 µM]	.	.	14.5%	.
O=C(NCSc1ccncn1)c1ccccc1	-1.8%	?	?	20µM*	-5.5%	-0.1
COc1ccc(C)cc1NC(=O)c1nnn(Cc2cccc(F)c2)c1N	-3.7%	19.4%[59 µM]	37.7µM*	12.7%	5.4%	-0.2
COc1ccc(-c2ccc(SCC(=O)NCc3ccco3)nn2)cc1OC	0.2%	-104.7%	-7.9%	50.1µM*	-4.9%	-0.3
COc1ccc(/C=C2/C(=O)ON=C2C)cc1Cl	1.2%	15.8µM*	2.12µM*	79.4µM*	?	-0.5
CNC(=O)c1c(C)nc(SCC(=O)NCc2ccc(OC)cc2)c(C#N)c1-c1ccco1	-2.9%	-44.2%	-4.1%	9.1%	4.0%	-0.2
CNC(=O)c1cc2cc(OC)ccc2oc1=N	-4.8%	56.2µM*	-10.9%	-19.6%	4.7%	1.0
CCOc1ccccc1CNC(=O)c1ccc(NC(=O)C2=C(C)OCCS2)cc1	-1.4%	31.6µM*	-12.1%	11.1%	-13.7%	0.3
CC(C)OC(=O)c1cc2c(OC[C@@H](O)CNC(C)(C)C)cccc2[nH]1	.	.	.	1.9%	0.5%	.
CC1=C/C(=N\NC(=S)Nc2cccnc2)CC(C)(C)C1	?	?	-17.6%	-0.7%	-9.1%	-2.3
COc1ccc(OC)c(CNC(=O)CN2CC(C)Sc3ccccc32)c1 (configuration not stated)	.	?	.	.	6.3%	.
CCOc1ccc(NC(=O)CN2C(=O)COc3ccc(S(=O)(=O)Nc4ccccc4)cc32)cc1	.	-31.1%[59 µM]	.	.	17.0%	.
CCCN1CCN(CC2=C(C(=O)OCC)C(c3ccc(OC(C)C)cc3)NC(=O)N2)CC1 (configuration not stated)	.	-33.9%[59 µM]	.	.	-20.8%	.
COC(=O)c1[nH]c2ccc(C)cc2c1NC(=O)Nc1ccc(OC)cc1	-3.0%	44.7µM*	-14.7%	-26.1%	-3.3%	0.7
Cc1ccc(-c2n[nH]c(=S)n2C)cc1	-3.4%	10µM*	-13.0%	-11.3%	0.4%	-1.4
Cc1c(C(C)(C)C)c(C=S)n2ccccc12	-1.4%	3.98µM*	?	50.1µM*	-18.3%	-0.6
CC(=O)Nc1ccc(S(=O)(=O)Oc2ccc(C(=S)N3CCC(O)CC3)cc2)cc1	0.9%	17.8µM*	?	56.2µM*	-7.0%	-1.6
CC1CCN(C(=S)c2ccc([N+](=O)[O-])cc2)CC1	-1.0%	7.94µM*	23.8µM*	44.7µM*	?	2.0
O=C(NC1CCCCC1)N(Cc1nc2ccccc2c(=O)[nH]1)C1CCCC1	0.1%	17.3%	-7.6%	0.8%	-7.2%	-4.0
COc1ccc(Br)cc1CNC(=O)c1cc2n(n1)CCCN(Cc1ccc(C)cc1)C2=O	.	2.4%[12.7 µM]	.	.	-0.1%	.
Cc1ccc(C)c(Cn2c3ccccc3c3cnn(CC(=O)NC(C)c4ccccc4)c(=O)c32)c1 (configuration not stated)	.	-11.5%[59 µM]	.	.	12.1%	.
CCCCCn1c(CNC(=O)c2ccc(F)cc2)nc2ccccc21	.	-17.6%[59 µM]	.	.	-6.1%	.
COc1ccccc1CNC(=O)CCc1c(C)nc2c(c(C)nn2-c2ccc(C)c(C)c2)c1C	.	-1.1%[59 µM]	.	.	1.5%	.
CCCS(=O)(=O)N1CCCC(C(=O)NCCOC)C1 (configuration not stated)	.	-25.4%[59 µM]	.	.	8.0%	.
SMILES	MmCpn inh	G9a inh	PLK1 PBD inh	Sfp inh	VDR inh	CCT chaperon mod
COc1ccccc1CN1CCNC(=O)C1CC(=O)NCCCn1cccn1 (configuration not stated)	1.3%	-2.5%	-18.7%	-2.2%	-1.3%	0.2
CCc1ccc(C(=O)c2cnc3ccc(OC)cc3c2N2CCN(CC)CC2)cc1	-28.3%	39.8µM*	-6.5%	7.1%	-10.1%	-0.7
CCc1ccc(C2=C(C)C(N3CCC(C(=O)NCc4ccc(C)o4)CC3)=NS2(=O)=O)cc1	.	16.0%[59 µM]	.	.	8.3%	.
Cn1c(SCC(=O)N2CCCc3ccccc32)nc2cccnc21	-0.6%	23.8%[59 µM]	-6.3%	2.6%	?	-0.9
CC1=C(C(=O)NCc2ccc(Cl)cc2)C2(CCC(C)CC2)OC1=O (configuration not stated)	1.5%	2.5%	-4.7%	19.7%	0.7%	0.4
Cc1c(C2=CCN(S(=O)(=O)c3ccc(Br)cc3)CC2)c2ccccc2n1C	-3.2%	39.8µM*	-4.1%	-20.5%	-11.9%	0.4
COc1cc2[nH]c(Cl)c([N+](=O)[O-])c2cc1OC	-3.4%	?	-18.5%	89.1µM*	?	0.3
Cc1nnc(SCC(=O)Nc2cc(S(=O)(=O)N3CCOCC3)ccc2C)s1	-0.3%	-48.2%	-6.2%	.	3.5%	0.5
COc1cccc(NC(=O)NNC(=O)CCc2ccc(O)c(O)c2)c1	2.0%	.	-2.5%	56.2µM*	2.8%	-0.6
CN=c1scc(-c2c[nH]c3ccccc23)n1C	-2.6%	39.8µM*	?	-7.2%	-9.6%	0.1
Cc1ccccc1/C=N/n1c(C2CCCCC2)n[nH]c1=S	1.4%	12.6µM*	-9.4%	0.4%	-19.4%	-1.8
Cc1ccc(S(=O)(=O)N2CCOCC2)cc1NC(=O)CNCC1CCCCC1	-5.1%	10µM*	-0.1%	-9.9%	-24.2%	-0.4
Cc1ccc(-c2cnc(NCc3cc4c(cc3[N+](=O)[O-])OCO4)n2C)cc1C	-3.7%	-0.1%	-0.2%	23.1%	-16.0%	-0.5
Cn1c(=O)n(Cc2ccccc2Cl)c(=O)c2c1[nH]c(=S)n2C	1.7%	1.26µM*	16.8µM*	50.1µM*	-23.0%	0.4
COc1cccc(C2=NNC(=NCc3ccccc3)SC2)c1	-1.2%	44.7µM*	-23.8%	-20.8%	12.5%	-2.5
CC1(C)CN(c2ccc(Br)cc2Br)C1=O	-3.8%	18.0%	-5.5%	8.5%	1.3%	0.5
CCCCc1ccc(CC(=O)Nc2cc(S(=O)(=O)N3CCOCC3)ccc2O)cc1	-2.7%	?	15µM*	.	?	-0.6
O=C(Nc1nnc(S(=O)(=O)N2CCOCC2)s1)c1ccc(F)cc1	-0.2%	-15.7%	-6.4%	22.6%	6.3%	1.1
